# In ChEMBL document CHEMBL3988442, “University of Dundee, Small-Polar-MMV Screening Library” (2021):
# Screen size: about 48,000 compounds; about 13,000 (27%) showed an effect of 50% or more. The list shows a part of the results.
# Test system: Wolbachia pipientis
# Test: Anti-Wolbachia Cell-Based Screen
# Format: functional
# Design: scale not given: in the data most compounds retested in dose-response had high values
# Conditions: 5 µM
row,SMILES,Percent Effect [%]
1,O=C(CSCc1ccncc1)NCC1CCN(C2CC2)C1 (centres undefined),13.02
2,NC[C@H]1CC[C@H](C(NC(=O)c2cccc(F)c2)c2ccccn2)CC1 (some centres undefined),1.736
3,Cc1cc(C)c(C#N)c(NCCn2cnnc2C(C)C)n1,112.6
4,CC(C)(C)c1noc(CN2CCN(C(=O)c3cccs3)CC2)n1,-8.519
5,CC(=O)N1CCCC(c2ccc3sc(N)nc3n2)C1 (centres undefined),125
6,CC(O)c1cn(C2CCN(C(=O)C3(C)CCN(C)CC3)CC2)nn1 (centres undefined),3.786
7,CC(=O)N1CCN(C(=O)CCOc2ccc(C(C)C)cc2)CC1,-11.35
8,Cc1cccc(C(=O)Nc2ccc(OC3CCN(C)CC3)cc2)c1,-4.145
9,Cc1ccc(OCC(O)Cn2ncc3cnn(C)c(=O)c32)cc1 (centres undefined),-11.22
10,COC(=O)N1CCN2C[C@H](CO)[C@@H](c3ccccc3)[C@H]2C1,95.68
11,CNC(=O)[C@@H]1C[C@H](N)CN1Cc1cc2cc(OC)ccc2nc1O,8.618
12,CCc1cc(NC2CCN(Cc3ccccc3F)CC2)n2nccc2n1,21.54
13,Cc1ccc(CN2CCC3(C2)C(=O)N(CC(C)C)c2ccccc23)s1 (centres undefined),8.577
14,COC1CCCN(C(=O)Nc2nc(C)n(C)n2)C1 (centres undefined),-6.454
15,Cc1cc(N(C)C)nc(N2CCN(Cc3nccn3C)CC2)n1,-14.83
16,O=S(=O)(NCCSc1nccn1C1CC1)c1ccccc1,5.63
17,COCCN1CCCC(C)(c2cc(O)[nH]n2)C1 (centres undefined),85
18,Cc1csc(N2CCN(Cc3ccccn3)CC2C)n1 (centres undefined),18.1
19,C[C@@H]1CN(Cc2ccccn2)C[C@]12CCN(Cc1cccnc1)C2=O.O=C(O)C(F)(F)F.O=C(O)C(F)(F)F.O=C(O)C(F)(F)F,86.67
20,O=C(Cc1cccc(F)c1)NCCNCc1ccco1,-5.047
21,CCN1Cc2c(C(=O)NC(C)C(C)C)ncn2-c2ccccc2S1(=O)=O (centres undefined),6.168
22,Cc1ccc(C(NC(=O)CN2CCc3c(ncn3C)C2)C2CC2)cc1 (centres undefined),0.6431

row,SMILES,Percent Effect [%]
1,CCC(C)(C)n1nnnc1C(c1cccs1)N1CCCCC1 (centres undefined),117.5
2,Cc1ccc(CN2CCCC3(CCCC(=O)N3)C2)s1.O=C(O)C(F)(F)F (centres undefined),-10.23
3,NC(=O)CSc1ccccc1NC(=O)C1CCCCC1,84.77
4,Cc1nccn1CCC(=O)N1CCCN(CCCc2ccccc2)CC1,9.498
5,COCCN(Cc1ccc(OC)nc1)Cc1cccs1,6.12
6,Cc1ccccc1-c1cncc(C2CCN(CC(=O)N(C)C)CC2)n1,124.8
7,Cc1cc(C)n(CC2CCCCN2CC(=O)Nc2nnc(C)s2)n1 (centres undefined),-11.09
8,Cc1ccc(CN2CC[C@H]3C[C@H](C(=O)N4CCCO4)O[C@@H]3C2)o1.O=C(O)C(F)(F)F,-11.63
9,Cc1ccc(CN2CCCC(c3nn(C)c4nccnc34)C2)s1 (centres undefined),125.3
10,Fc1cccc(Oc2ccc(CNCC3CNc4ccnn4C3)cn2)c1 (centres undefined),5.815
11,O=C(NCCNCC1CNc2ccnn2C1)c1ccc(F)cc1 (centres undefined),-19.45
12,O=C(CC(F)(F)F)Nc1cc(F)ccc1OCC1CCCO1 (centres undefined),91.81
13,Cc1cc(C)n(CC2CN(Cc3noc(C4CC4)n3)CCO2)n1 (centres undefined),115.4
14,Cc1ccccc1CN(Cc1ccccn1)C(=O)CNS(C)(=O)=O,-13.04
15,CN(C)CCN1CCO[C@H]2CN(C(=O)c3ccsc3)C[C@H]21.O=C(O)C(F)(F)F.O=C(O)C(F)(F)F,117.2
16,CCn1cc(NC(=O)NCC(c2cccs2)N(C)C)cn1 (centres undefined),-11.74
17,N#Cc1ccccc1OCCN1CCN(C(=O)C2CCCC2)CC1,-2.024
18,CCN1C[C@H]2CCN(C(=O)Nc3ccccc3C)CC[C@H]2S1(=O)=O,5.146
19,CN1CCN(Cc2cn3c(n2)CN(Cc2cccc(F)c2)CC3)CC1.O=C(O)C(F)(F)F.O=C(O)C(F)(F)F.O=C(O)C(F)(F)F,118.6
20,O=C(NCC(O)c1cccs1)c1sccc1OC(F)F (centres undefined),2.411
21,CC(C)NC(=O)N1CCN2C(=O)N(Cc3ccc(F)cc3)C[C@H]2C1,1.439
22,CC(C)(C)c1cn2c(n1)C(CNCc1ccccn1)CCC2 (centres undefined),10.69

row,SMILES,Percent Effect [%]
1,O=C(NCCCN1CCOCC1)c1ccc(-c2ccccc2)[nH]c1=O,-4.893
2,O=C(CN1C(=O)CCC1=O)N1CCOC2(CCOCC2)C1,13.71
3,CN(C)CCN1C[C@@H]2CN(C(=O)C3CC=CC3)C[C@@H]2C1=O,-2.917
4,CCc1nc(C)c(-c2nccn2CC2CCN(C3CCCC3)CC2)[nH]1,-19.3
5,COCCN1CCC(c2cncc(-c3ccccc3C)n2)CC1,100.9
6,CNC(=O)[C@@]12CCO[C@@H]1CCN(S(=O)(=O)c1ccccc1C)C2,-56.15
7,O=C(O)C(F)(F)F.O=C1CC(c2ccccc2)C2(CCN(Cc3nccs3)CC2)N1 (centres undefined),100.6
8,O=C(Cc1ccc2c(c1)CCC2)NCCNc1ncccn1,11.75
9,Cc1cc(NC(=O)CN(C)C2CCCN(c3cccnn3)C2)n(C)n1 (centres undefined),-4.115
10,O=C(NC[C@H]1OC[C@@H](NC2CCC(F)(F)CC2)[C@@H]1O)C1CCCC1,8.921
11,CN(CCO)Cc1nnc(C2CCN(C(=O)CN3CCCC3)CC2)n1C,-20.27
12,O=C(c1ccon1)N1CCc2ncnc(NCc3ccccn3)c2CC1,-13.25
13,CCOc1nnc(CN(CC)CC(=O)NC(C)(C)C)s1,93.91
14,CNC(=O)c1cnc2n1CCN(C(=O)Cc1ccccn1)C2,-2.51
15,Cc1cc(C)cc(NC(=O)Cc2c(C)nc3c(c2C)c(=O)[nH]n3C)c1,3.943
16,CNS(=O)(=O)c1ccc(CNC(=O)NCC2CCCO2)cc1 (centres undefined),-4.659
17,CC(C)CC(=O)Nc1c(-c2ccc(F)cc2)ncn1C,20.71
18,O=C(c1cn(CCN2CCCCC2)nn1)N1CCCO1,-7.456
19,COCCNC(=O)NCCc1ccn(-c2ccccc2)n1,4.023
20,CN(CCc1ccccn1)C(=O)C1Cc2ccccc2CN1C (centres undefined),6.694
